An excerpt weighted towards active compounds, which were near 0.91% of everything screened.
LNCaP diff act – activators of LNCaP prostate cell differentiation, primary screen, flow cytometry side scatter | side scatter shift, % at 10 µM | 4 d | 0.56% of 24,000 active;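 active means side scatter shift above 30%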;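 further: androgen-responsive LNCaP prostate cancer cells in charcoal-stripped serum medium; percent of cells past a gate set so DMSO wells show 10% shift; higher shift means more granular cells and more differentiation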
S aureus QS inh – S. aureus quorum sensing inhibitors, primary screen, RNAIII-GFP reporter, flow cytometry | S. aureus RN6390 RNAIII-GFP reporter, AIP-induced, flow cytometry 3 h | 0.3% of 24,000 active | inhibition, % at 2 µM;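 active means share of bacteria positive for the green fluorescent reporter and its mean brightness both inhibited by 50% or more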;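 further: 0% = AIP-stimulated control and 100% = unstimulated bacteria without AIP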
* marks the source's active call; other numbers are inactive results.

SMILES	LNCaP diff act	S aureus QS inh
CCn1c(C(=O)NCc2ccccn2)cc2sccc21	8	-2
COc1ccc2cc3cc(C(=O)Nc4ccccc4N4CCN(C)CC4)oc3nc2c1	62*	1
CCOC(=O)c1ccc(NCc2nc3ccccc3[nH]2)cc1	7	1
NS(=O)(=O)c1ccc(CCNC(=O)c2cccnc2)cc1	8	3
Cc1ccc(-n2nc(C(=O)NCc3ccco3)c3c4ccccc4n(C)c3c2=O)cc1	8	-1
CCC(C)C(NS(=O)(=O)c1ccc(C)cc1)C(=O)NCCN1CCOCC1 (stereo not drawn)	11	-2
Cc1ccc(-c2noc(CCC(=O)NCCN3CCN(Cc4ccccc4)CC3)n2)cc1	21	-3
CCCCCCCCCCCCCCCC(O)C(N)CO (stereo not drawn)	8	-2
COc1ccc(Cl)c(N2CCN(CCCNC(=O)Nc3ccc(C)cc3)CC2)c1	40*	4
COc1ccc(NC(=O)c2nc[nH]c2C(=O)Nc2ccccc2C)cc1	8	-3
CSc1ccc(C2C(C#N)=C(N)Oc3c2ccc(=O)c2c(C)oc(C)c32)cc1 (stereo not drawn)	33*	0
Cc1ccc(S(=O)(=O)N2CCOCC2)cc1C(=O)Nc1ccccn1	4	0
COc1ccc(CCN2CCC(Nc3nc4ccccc4n3Cc3ccc(F)cc3)CC2)cc1	66*	4
Cc1ccc(C2=Nc3ccccc3NC(C)(c3ccc(C)o3)C2)o1 (stereo not drawn)	35*	0
CCc1ccc(N/C(SCc2cccc(F)c2)=C(/C#N)C(=O)NCc2ccco2)cc1	6	65*
CN1CCN(c2ccccc2NS(=O)(=O)c2ccc3c(c2)CCN3C(=O)C2CCC2)CC1	46*	4
Cc1oc(-c2ccc(Cl)cc2)cc1-c1nn2c(-c3ccoc3C)nnc2s1	7	-1
CCOC(=O)N1CCC(NC(=O)CCc2c(C)nc3c(c(C)nn3C(C)(C)C)c2C)CC1	5	13
CCCCNC(=O)c1cc2c(-c3ccc(Cl)cc3)nn(C)c2s1	4	-7
Cc1ccc(C(=O)N2CCN(C(=O)c3ccc(C)c(C)c3)C(C)C2)cc1C (stereo not drawn)	8	-1
O=C(O)CCCCNS(=O)(=O)c1ccc(Cl)c(C(F)(F)F)c1	7	0
CCCS(=O)(=O)N1CCC(C(=O)NCc2ccco2)CC1	13	-2
CCOC(=O)CN1CC23C=CC(O2)C(C(=O)NC2CCCCC2)C3C1=O (stereo not drawn)	12	4
Cc1nn(-c2ccccc2)c(OC(=O)c2cccs2)c1S(=O)(=O)c1ccccc1	6	53*
COCCCn1c(=N)c(C(N)=S)cc2c(=O)n3cccc(C)c3nc21	10	1
SMILES	LNCaP diff act	S aureus QS inh
CCOC(=O)c1ccc(Oc2nc(NC(C)(C)C)nc(N(C)C)n2)cc1	2	3
CCN(CCNC(=O)C1CCN(Cc2nc(-c3ccc(Cl)cc3)oc2C)CC1)c1ccccc1	66*	1
O=C(CNC(=O)Cn1ccc2ccccc2c1=O)NCCCN1CCCCCC1	2	0
Clc1ccc(Cn2c(CN3CCCC3)nc3ccccc32)cc1	2	4
Cc1cc(NC(=O)C2CCCCC2)nc2c1c(=O)oc1ccccc12	9	-4
CCN1CCCC1CNC(=O)c1nn(-c2ccc(C)cc2)c(=O)c2c1c1ccccc1n2C (stereo not drawn)	32*	-1
c1ccc(N2CCN(c3nnc(Cc4cccnc4)c4ccccc34)CC2)nc1	30*	2
Cc1cc(C)n(CC(=O)n2c3c(c4ccccc42)CCCC3)n1	7	2
O=C(CN1C(=O)CCSc2ccccc21)Nc1ccc2c(c1)OCCO2	6	-3
COc1ccc(-c2cc(C(F)(F)F)nc(N3CCN(C)CC3)n2)cc1	43*	3
CCOC(=O)c1oc2ccccc2c1NC(=O)Cc1cccs1	13	0
O=C1OCCN1CCN(CN1C(=O)CCC1=O)CN1C(=O)CCC1=O	6	-1
COc1ccc(CCNC(=O)C2CCN(Cc3nc(-c4ccccc4F)oc3C)CC2)cc1OC	4	-3
Cn1cc(C2NC(=O)c3c(sc4c3CCCC4)N2)c2ccccc21 (stereo not drawn)	7	0
CCOC(=O)C1=C(C)NC(C)=C(C(=O)OC)C1c1cccc(Cl)c1Cl (stereo not drawn)	2	54*
CCCC(=O)Nc1ccc(-c2nc3cc(C)c(C)cc3o2)cc1	5	-1
CCN(CC)C(=O)c1cc(-c2ccccc2OC)on1	10	-1
CCOC(=O)c1[nH]c(C)c(C)c1C	5	-1
COC(=O)C1C(=O)C2=C(CC1C)NC(C)=C(C(=O)OC1CCCCC1)C2c1ccc(N(C)C)cc1 (stereo not drawn)	0	54*
Cn1c(Cn2c(=O)sc3ccccc32)nnc1SCc1ccccc1F	13	4
CCCS(=O)(=O)N1CCC(C(=O)NCCN2CCC(Cc3ccccc3)CC2)CC1	25	-3
Cc1ccc(-c2noc(CCC(=O)NCCCN3CCN(c4cccc(Cl)c4)CC3)n2)cc1	44*	1
N#Cc1c(-c2ccccc2)nc(N2CCCCCC2)[nH]c1=O	7	-1
O=C(CCCn1c(=S)[nH]c2cc3c(cc2c1=O)OCO3)N1CCN(c2ccccc2)CC1	7	-8
CCOCCCN1CC(C(=O)NCCc2ccccc2)CC1=O (stereo not drawn)	7	2
SMILES	LNCaP diff act	S aureus QS inh
COc1ccc(OCC(O)CN2CCCCC2)cc1 (stereo not drawn)	2	-9
CCCCn1nnnc1SCC(=O)N1CCN(C(=O)c2ccco2)CC1	5	0
CC1CCN(C(C(=O)Nc2ccc3c(c2)OCO3)c2ccccc2)CC1 (stereo not drawn)	14	15
Cc1oc(-c2ccc(Cl)cc2)nc1CN1CCC(C(=O)N2CCN(c3ccccn3)CC2)CC1	43*	0
Cn1nc(-c2ccc(Cl)cc2)c2cc(C(=O)NCCN3CCOCC3)sc21	9	2
COC(=O)c1ccc2c(=O)n(Cc3ccco3)c(SCC(=O)Nc3ccc(C)c(Cl)c3)nc2c1	34*	3
N=c1n(CCN2CCCCC2)c2ccccc2n1CC(O)COc1ccccc1 (stereo not drawn)	64*	2
COc1ccc(CCn2c(-c3ccco3)nc3nc4ccccc4nc32)cc1	10	1
COc1ccc(Cn2c(C)nc3c(c2=O)c2nc4ccccc4nc2n3Cc2ccco2)cc1	58*	-1
Cn1nc(-c2ccc(Cl)cc2)c2cc(C(=O)NCCCN3CCOCC3)sc21	31*	0
COc1ccc(-c2nc3ncccn3c2Nc2ccc3c(c2)OCCO3)cc1	9	-1
COc1ccc(OC)c(S(=O)(=O)NCc2csc(-c3ccccc3)n2)c1	19	-3
O=c1cc(N2CCc3ccccc3C2)[nH]c(=O)n1C1CCCCC1	62*	4
Cc1oc(-c2cccc(Cl)c2)nc1CN1CCCC(C(=O)NCCCN2CCOCC2)C1 (stereo not drawn)	26	-8
COCCNC(=O)CSc1nc2cc(OC)c(OC)cc2c(=O)n1Cc1ccco1	2	-1
O=C(Nc1ccc2c(c1)OCO2)C(c1ccccc1)N1CCCCC1 (stereo not drawn)	12	12
CN(C)c1ccc(CNC2CC(C)(C)NC(C)(C)C2)cc1	36*	1
Cc1ccc2nc3c(cc(C(=O)NCc4ccccc4)c(=N)n3CCCn3ccnc3)c(=O)n2c1	31*	-6

Screening results deposited in PubChem BioAssay by NMMLSC.
